Paper PMC4336329 (PLoS ONE, 2015)
Hit rate of the full screen: of about 310,000 compounds, about 14,000 (4.5%) showed an effect of 50% or more. The effect is printed as a negative number. The entries come from a sample that favours strong results as a whole.

target: human ether-à-go-go-related gene (hERG) potassium channel (human, UniProt Q12809); test: primary screen, population patch clamp on CHO cells stably expressing hERG; higher = less effect of the substance
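Note: peak tail current of the secondary pulse compared with the same well before compound.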

human ether-à-go-go-related gene (hERG) potassium channel, sequence (Q12809 whole entry, looked up): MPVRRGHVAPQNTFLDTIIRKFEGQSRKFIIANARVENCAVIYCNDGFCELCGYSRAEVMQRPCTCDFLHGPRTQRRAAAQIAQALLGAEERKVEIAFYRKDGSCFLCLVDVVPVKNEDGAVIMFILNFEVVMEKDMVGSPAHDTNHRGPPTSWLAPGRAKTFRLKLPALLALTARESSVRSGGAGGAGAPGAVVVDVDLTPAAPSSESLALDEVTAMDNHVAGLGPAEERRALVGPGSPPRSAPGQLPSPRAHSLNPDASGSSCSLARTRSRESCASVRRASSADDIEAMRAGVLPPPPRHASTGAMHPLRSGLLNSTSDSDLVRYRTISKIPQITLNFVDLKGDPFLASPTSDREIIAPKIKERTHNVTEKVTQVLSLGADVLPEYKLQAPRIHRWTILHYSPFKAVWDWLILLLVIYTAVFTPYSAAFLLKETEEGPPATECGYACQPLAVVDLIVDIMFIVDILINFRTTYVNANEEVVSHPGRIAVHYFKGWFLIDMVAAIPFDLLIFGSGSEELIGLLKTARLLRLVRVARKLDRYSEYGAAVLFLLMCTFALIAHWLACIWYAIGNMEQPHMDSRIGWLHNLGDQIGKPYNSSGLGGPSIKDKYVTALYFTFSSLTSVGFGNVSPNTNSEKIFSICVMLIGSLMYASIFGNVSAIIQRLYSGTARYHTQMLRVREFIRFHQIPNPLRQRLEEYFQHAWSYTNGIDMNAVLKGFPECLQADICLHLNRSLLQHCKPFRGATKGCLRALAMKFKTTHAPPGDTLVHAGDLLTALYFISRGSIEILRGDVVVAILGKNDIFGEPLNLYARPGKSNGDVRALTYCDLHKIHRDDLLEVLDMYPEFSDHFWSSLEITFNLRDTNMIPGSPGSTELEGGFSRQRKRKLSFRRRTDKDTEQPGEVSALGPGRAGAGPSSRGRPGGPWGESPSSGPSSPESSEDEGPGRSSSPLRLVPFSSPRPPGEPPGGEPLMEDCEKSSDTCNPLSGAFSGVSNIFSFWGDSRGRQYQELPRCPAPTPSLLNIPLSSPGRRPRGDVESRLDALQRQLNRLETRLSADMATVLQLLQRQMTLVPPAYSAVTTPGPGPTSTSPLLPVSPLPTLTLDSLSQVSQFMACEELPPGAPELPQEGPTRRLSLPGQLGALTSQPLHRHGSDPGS

Point of comparison: `Cc1ccc(OCC(=O)N2CCCC(N3CCN(c4ccc(F)cc4)CC3)C2)cc1` (stereo not drawn), “hERG current change (%, negative = inhibition) at 10uM” value -101%. Against it:
- Cc1cc(-c2ccccc2)n(-c2cc(N/N=C/c3ccccc3O)ncn2)n1 — higher, -10.5%
- Cc1ccnc2nc(C(=O)OCC(=O)NC3CCCC(C)C3C)nn12 (stereo not drawn) — higher, -10.4%
- Cn1c(=O)c2c(nc(NCc3ccc4c(c3)OCO4)n2C)n(C)c1=O — higher, -13.1%
- NC(=O)C1CCN(C(=O)CSc2nc3ccccc3[nH]2)CC1 — higher, 4.06%
- Fc1cccc(Cl)c1Cn1nnc(-c2ccc(N3CCOCC3)cc2)n1 — higher, 8.99%
- COc1ccc(-n2c(CNC(=O)c3cccs3)n[nH]c2=S)cc1 — higher, 27.7%
- COc1cc(C)c(Br)cc1S(=O)(=O)N1CCCC1 — higher, -22.1%
- COc1ccc(/C=C2/C(=O)NC(=S)N(C3CC3)C2=O)cc1CN1C(=O)c2ccccc2C1=O — higher, -8.62%
- COc1ccc(C(=O)COC(=O)Cc2n[nH]c(=O)c3ccccc23)c(OC)c1 — higher, 16.7%
- COc1ccccc1C(=O)N(CCN(C)C)c1nc2cc(C)cc(C)c2s1.Cl — higher, -82%
- COCCN(C(=O)Nc1ccccc1OC)c1nc2ccccc2s1 — higher, 19.9%
- COc1cc2ccccc2cc1C(=O)N(CCN(C)C)c1nc2ccc(Br)cc2s1.Cl — higher, 9.85%
- COc1cc2ccccc2cc1C(=O)N(CCN(C)C)c1nc2ccc(C)cc2s1.Cl — higher, -11.2%
- CN(C)CCCN(C(=O)/C=C/c1cccs1)c1nc2ccc(F)cc2s1.Cl — higher, -41%
- CN(C)CCCN(C(=O)c1ccco1)c1nc2ccc(F)cc2s1.Cl — higher, -70.5%
- CN(C)CCN(C(=O)c1ccco1)c1nc2cc3c(cc2s1)OCCO3.Cl — higher, -32.8%
- Cc1cc(C)c2sc(N(CCN(C)C)C(=O)c3cc(Cl)sc3Cl)nc2c1.Cl — higher, 9.32%
- COc1ccccc1C(=O)N(CCC1CCCN1C)c1nc2ccccc2s1 (stereo not drawn) — higher, -50.9%
- Cc1cc(C)c2sc(N(CCN(C)C)C(=O)c3ccc4ccccc4c3)nc2c1.Cl — higher, 7.53%
- CN(C)CCCN(C(=O)c1ccco1)c1nc2ccc(Br)cc2s1.Cl — higher, -71.8%
- CCCCn1c(N)c(N(CCOC)C(=O)COC(=O)c2cc(CC)c(C)s2)c(=O)[nH]c1=O — higher, 22%
- Cn1c(SCC(=O)Nc2ccc3[nH]c(=O)[nH]c3c2)nnc1-c1ccc(F)cc1 — higher, 7.63%
- [O-]/[N+](=C\c1ccccc1)c1ccc(Br)cc1 — higher, -0.595%
- CCn1c(CSc2nc3ccccc3s2)nnc1SCC(=O)c1ccc(Cl)cc1 — higher, 6.76%
- CC(=O)c1cccc(NC(=O)N2CCCC2C(=O)NCc2ccccc2)c1 (stereo not drawn) — higher, 15%
- C1=C(c2ccccc2)CCN(c2nc3ccccc3n3cnnc23)C1 — higher, -8.21%
- CCCCN(C)CCNC(=O)C1CCN(S(=O)(=O)c2cccc3nsnc23)CC1 — higher, -15.3%
- O=[N+]([O-])c1ccc(Oc2c(F)c(F)nc(N3CCCC3)c2F)cc1 — higher, -19.7%
- CCN(CC)CCN(C(=O)c1ccc(C(C)=O)cc1)c1nc2ccc(Cl)cc2s1.Cl — higher, -30.2%
- Cc1ccc(C(=O)N(CCCN(C)C)c2nc3ccc(Cl)cc3s2)cc1C.Cl — higher, -56.4%
- CN(C)CCN(C(=O)c1ccc(S(=O)(=O)N(C)c2ccccc2)cc1)c1nc2ccc(Cl)cc2s1.Cl — higher, -13%
- CNS(=O)(=O)c1cccc2cccnc12 — higher, 11.1%
- Cc1ccc(N2C(=O)CC(NCc3ccc4c(c3)OCO4)C2=O)cc1Cl (stereo not drawn) — higher, -54.8%
- CCN1C(=O)CC(NCc2ccc3c(c2)OCO3)C1=O (stereo not drawn) — higher, -9.23%
- O=C1CC(NCc2ccc3c(c2)OCO3)C(=O)N1Cc1ccc2c(c1)OCO2 (stereo not drawn) — higher, -4.06%
- CS(=O)(=O)N(CC(=O)N1CCN(Cc2ccccc2)CC1)c1ccccc1F — higher, -5.93%
- CCC(C)NC(=O)CSc1nnc(-c2cc(-c3cccs3)nc3ccccc23)o1 (stereo not drawn) — higher, -0.833%
- CCNC(=O)CSc1nnc(-c2cc(-c3ccc(Cl)cc3)nc3ccccc23)o1 — higher, -82.3%
- CCN(CC)C(=O)CSc1nnc(-c2cc(-c3ccc(Cl)cc3)nc3ccccc23)o1 — higher, -3.85%
- Cc1nn(-c2cc(N3CCCCCC3)ccc2[N+](=O)[O-])c(=O)c2ccccc12 — higher, 6.02%
- O=C(NCCc1c[nH]c2ccccc12)C(=O)NCC(c1ccco1)N1CCN(c2ccc(F)cc2)CC1 (stereo not drawn) — higher, 7.65%
- Cc1cc(C)n(CC(=O)c2ccccc2)c(=O)c1C#N — higher, 10.9%
- CCNc1nc(NCC)nc(OCCOC(=O)Nc2ccccc2)n1 — higher, -0.811%
- CCNc1nc(NCC)nc(SCCOC(=O)Nc2ccccc2)n1 — higher, -71%
- CCNc1nc(NCC)nc(SCCOC(=O)c2ccccc2)n1 — higher, -39.4%
- O=C(CSc1nnc(CNC(=O)c2ccccc2)o1)NCc1ccco1 — higher, -0.224%
- Cc1ccc(CSc2ccc(S(=O)(=O)N3CCOCC3)cn2)cc1 — higher, -10.2%
- COc1cc(/C=C/C(=O)Nc2ccccc2C(F)(F)F)cc(OC)c1OC — higher, -5.76%
- COC(=O)CN(c1nc(C)cc(OC)n1)S(=O)(=O)c1ccc(C)cc1 — higher, -8.25%
- Cc1c(C(=O)C(=O)NCCc2ccc(S(N)(=O)=O)cc2)c2ccccc2n1C — higher, -13.4%
- COc1ccc(S(=O)(=O)NCc2ccncc2)cc1NC(=O)c1ccc(Cl)cc1 — higher, -67.4%
- COc1ccc(S(=O)(=O)NCc2ccccn2)cc1NC(=O)c1ccc(C)cc1 — higher, -16.5%
- COc1ccc(S(=O)(=O)NCc2cccnc2)cc1NC(=O)c1ccc(C)cc1 — higher, -17.6%
- COc1ccc(S(=O)(=O)NCc2ccncc2)cc1NC(=O)c1ccccc1F — higher, 18.7%
- COc1ccc(S(=O)(=O)NCc2cccnc2)cc1NC(=O)c1ccc(Cl)cc1 — higher, -52.2%
- COc1ccc(S(=O)(=O)NCc2cccnc2)cc1NC(=O)c1ccccc1 — higher, -3.99%
- COc1ccc(S(=O)(=O)NCc2ccncc2)cc1NC(=O)c1ccccc1 — higher, -34.7%
- COc1ccc(S(=O)(=O)NCC2CCCO2)cc1NC(=O)c1ccccc1F (stereo not drawn) — higher, 19.1%
- COc1ccc(S(=O)(=O)NCc2ccccn2)cc1NC(=O)c1ccc(Cl)cc1 — higher, -68.8%
- COc1ccc(S(=O)(=O)NCC2CCCO2)cc1NC(=O)c1ccc(Cl)cc1 (stereo not drawn) — higher, -54%
- COc1ccc(S(=O)(=O)NCC2CCCO2)cc1NC(=O)c1ccccc1 (stereo not drawn) — higher, -15.4%
- COc1ccc(S(=O)(=O)NCc2ccccn2)cc1NC(=O)c1ccccc1 — higher, 8.45%
- O=C(COc1ccccc1Cl)N1CCN(c2ccc(F)cc2)CC1 — higher, -6.04%
- COc1ccc(N2CCN(C3CCCN(C(=O)CSC)C3)CC2)cc1 (stereo not drawn) — higher, 3.1%
- Cc1cc(C)n(CC(=O)N2CCCC(N3CCN(c4ccc(F)cc4)CC3)C2)n1 (stereo not drawn) — higher, -18.1%
- O=C(COc1ccccc1Cl)N1CCCC(N2CCN(c3ccc(F)cc3)CC2)C1 (stereo not drawn) — higher, -65.8%
- O=C(CCN1CCCCO1)N1CCCC(N2CCN(c3ccc(F)cc3)CC2)C1 (stereo not drawn) — higher, -11.2%
- COc1ccccc1N1CCN(C2CCCN(C(=O)CC(F)(F)F)C2)CC1 (stereo not drawn) — higher, 12.4%
- COc1ccccc1OCC(=O)N1CCCC(N2CCN(c3ccc(F)cc3)CC2)C1 (stereo not drawn) — higher, -52.9%
- COc1ncccc1C(=O)N1CCCC(N2CCN(c3ccc(F)cc3)CC2)C1 (stereo not drawn) — higher, -26.7%
- COc1ccc(CN2CCN(C(=O)CCC(=O)Nc3nnc(CC(C)C)s3)CC2)cc1F — higher, -17.9%
- O=C(c1cccc2ccccc12)N1CCN(c2ccccc2F)CC1 — higher, -9.72%
- O=C(CCC(=O)Nc1ccccc1)N/N=C/C=C/c1ccccc1 — higher, 32.1%
- CC(=O)Nc1ccc(NC(=O)C2CC(=O)N(c3cccc(C)c3C)C2)cc1 (stereo not drawn) — higher, 9.48%
- Cc1ccn2c(CN(C)CCn3nc(C)cc3C)c(C(=O)N3CCCCCC3)nc2c1 — higher, 4.86%
- Cc1cc2cc3c(cc2nc1SCc1ccccn1)OCCO3 — higher, 5.43%
- O=c1c(Cl)c(N2CCOCC2)cnn1-c1ncc(C(F)(F)F)cc1Cl — higher, 5.44%
- Cc1ccc(N2CC(C(=O)Nc3ccc(S(=O)(=O)N4CCCC4)cc3)CC2=O)cc1C (stereo not drawn) — higher, 6.52%
- Cc1c(/C(O)=C2/C(=O)C(=O)N(CCN3CCOCC3)C2c2cccs2)cnn1-c1ccccc1 (stereo not drawn) — higher, 13.6%
- COc1cccc(C(=O)NCc2ccc3c(c2)cc(C)n3C)c1 — higher, 17%
- CCc1ccc2[nH]c(=O)c(CN(CCCO)C(=O)NCc3ccccc3)cc2c1 — higher, -13%
- CCc1ccc2[nH]c(=O)c(CN(CCN(CC)CC)C(=O)Nc3ccccc3OC)cc2c1 — higher, -76.5%
- CCc1ccc2[nH]c(=O)c(CN(CCO)C(=O)NCc3ccccc3)cc2c1 — higher, 3.64%
- CCc1ccc2[nH]c(=O)c(CN(Cc3ccccc3OC)C(=O)Nc3ccccc3OC)cc2c1 — higher, 3.47%
- CCc1ccc2[nH]c(=O)c(CN(Cc3ccccc3)C(=O)Nc3ccccc3OC)cc2c1 — higher, 4.2%
- CCc1ccc2[nH]c(=O)c(CN(CCN(C)C)C(=O)Nc3ccccc3OC)cc2c1 — higher, -64.7%
